# Measurements as given in PubChem BioAssay (EPA / NIEHS).
# Results filed as inconclusive are left out. Calls of active or inactive are those of the source. Rule for the calls, unless noted: active = hit-call score of the fitted dose curve at least 0.9, where 1 is the maximum; inactive = score below 0.9.
# Key:
# [1] = CCTE_Harrill_HTTr_Viability_MCF7: CCTE's 6-hour Cell Viability Assessment for the High-Throughput Transcriptomics (HTTr) Platform, in MCF-7 cells cultured in DMEM + 10% fetal bovine serum, Harrill Lab (AID 2284010)
# Summary of the method: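 MCF-7 cells in DMEM + 10% FBS, 384-well, exposed 6 h to an eight-point dilution series. Membrane integrity scored by high-content imaging of propidium iodide exclusion; bidirectional fit versus DMSO.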
# [2] = CCTE_Harrill_HTTr_Apoptosis_MCF7: CCTE's 6-hour Apoptosis Assessment for the High-Throughput Transcriptomics (HTTr) Platform, in MCF-7 cells cultured in DMEM + 10% fetal bovine serum, Harrill Lab (AID 2284011)
# Summary of the method: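 MCF-7 cells in DMEM + 10% FBS exposed 6 h to chemicals over an eight-point dilution series. Caspase-3/7 activation imaged by high-content CellEvent Green staining; fitted bidirectionally versus DMSO.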
# [3] = CCTE_Harrill_HTTr_CellCount_MCF7: CCTE's Cell Proliferation Assessment for the High-Throughput Transcriptomics (HTTr) Platform, Harrill Lab (AID 2284012; active = hit-call score of the fitted dose curve at least 0.9, where 1 is the maximum;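 note: cells exposed to compound for six hours; intended direction is loss of nuclei count meaning fewer cells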)
# Summary of the method: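 MCF7 cells exposed 6 hours to an eight-point dilution series; Hoechst-stained nuclei counted by high-content imaging. Bidirectional curve fitting against DMSO baseline.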
# [4] = CCTE_Shafer_MEA_acute_spike_number: CCTE's Neural Acute Assay for Total Number of Spikes, Shafer Lab (AID 2284008)
# Summary of the method: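 Rat primary cortical neurons on 48-well MEA plates, DIV 13 or 15, at 37 C. 40 min baseline then 40 min with compound (0.03-40 uM); spikes detected at 8x rms noise, expressed as percent change from baseline.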
# [5] = CCTE_Shafer_MEA_acute_firing_rate_mean: CCTE's Neural Acute Assay for Mean Firing Rate, Shafer Lab (AID 2284009);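 note: analyzed for loss of signal so actives lower firing rate relative to DMSO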
# Summary of the method: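 Read-out: well-mean spike rate (spikes/recording length/electrodes), % change from 40 min pre-dose baseline to 40 min with compound. Rat cortical cultures, DIV 13 or 15, 37 C; 0.03-40 uM; DMSO as negative control.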
# [6] = CCTE_Shafer_MEA_acute_burst_number: CCTE's Neural Acute Assay for Single-Electrode Bursts, Shafer Lab (AID 2284013)
# Summary of the method: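 Rat cortical cultures, DIV 13/15; 40 min baseline, then 40 min with compound 0.03-40 uM, 37 C. Spikes: 300-5000 Hz band-pass, threshold 8x rms noise. Readout = % change in single-electrode bursts vs baseline, loss-of-signal fit.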
# [7] = CCTE_Shafer_MEA_acute_burst_duration_mean: CCTE's Neural Acute Assay for Mean Burst Duration, Shafer Lab (AID 2284014);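 note: hits are decreases in mean burst duration relative to DMSO controls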
# Summary of the method: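 Primary rat cortical neurons on 16-electrode MEA wells, treated on DIV 13 or 15 with compound (0.03-40 uM; ≥3 wells each). 40-min baseline and 40-min exposure recordings at 37 C; percent change in mean burst duration per well versus DMSO.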
# [8] = CCTE_Shafer_MEA_acute_interburst_interval_mean: CCTE's Neural Acute Assay for Mean Interburst Interval, Shafer Lab (AID 2284016);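 note: percent change of mean interburst interval versus each well's own pre-dose baseline; curves fitted for decrease in interburst interval relative to DMSO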
# Summary of the method: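 MEA recording of spontaneous network bursting in primary rat cortical cultures; mean interburst interval was compared before and after a 40-min compound exposure (0.03-40 uM) and expressed as percent change, relative to DMSO.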
# [9] = CCTE_Shafer_MEA_acute_burst_percentage_mean: CCTE's Neural Acute Assay for Percentage of Spikes in a Burst, Shafer Lab (AID 2284017)
# Summary of the method: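 Compounds were tested at 0.03-40 uM on primary rat cortical neuron networks grown over microelectrodes, with at least three wells per compound. Spontaneous firing was recorded for 40 min before and 40 min after dosing, and the change in burst percentage was computed per well.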
# [10] = CCTE_Shafer_MEA_acute_burst_percentage_std: CCTE's Neural Acute Assay for Standard Deviation of Burst Percentage, Shafer Lab (AID 2284018);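 note: fitted in the negative direction so actives lower burst percentage SD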
# Summary of the method: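 Primary rat cortical neurons on 16-electrode MEA wells were recorded 40 min at baseline (DIV 13 or 15), then 40 min after compound (0.03-40 uM), at 37 C. Well value is SD across electrodes of spikes-in-bursts/total spikes; endpoint is percent change, DMSO-referenced.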
# [11] = CCTE_Shafer_MEA_acute_per_network_burst_spike_number_mean: CCTE's Neural Acute Assay for Average Number of Spikes in a Network Burst, Shafer Lab (AID 2284019)
# Summary of the method: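 Primary rat cortical neurons on 16-electrode MEA wells, DIV 13 or 15, 37 C; 40-min baseline then 40-min recording with compound (0.03-40 uM). Spikes per network burst (total spikes/number of bursts) expressed as percent change from baseline, DMSO reference.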
compound,measurement,setting,value
C=CC(=O)OCCCC,outcome,[1],inactive
same,outcome,[2],inactive
CC(C)(C)C1=CC(=O)C(C(C)(C)C)=CC1=O,outcome,[1],inactive
same,outcome,[2],inactive
same,outcome,[3],inactive
CN(C)CCOC(C)(c1ccccc1)c1ccccn1 (configuration not stated),outcome,[1],inactive
same,outcome,[2],inactive
same,outcome,[3],inactive
CCCC(=O)OCCc1ccccc1,outcome,[1],inactive
same,outcome,[2],inactive
same,outcome,[3],inactive
Cc1ncc([N+](=O)[O-])n1CCO,outcome,[1],inactive
same,outcome,[2],inactive
CC1=CC[C@@]23C[C@@H]1C(C)(C)[C@@H]2CC[C@H]3C,outcome,[1],inactive
same,outcome,[2],inactive
CCCCC1(COC(=O)CCC(=O)O)C(=O)N(c2ccccc2)N(c2ccccc2)C1=O,outcome,[1],inactive
same,outcome,[2],inactive
same,outcome,[3],inactive
O=CN1CCOCC1,outcome,[4],inactive
same,outcome,[5],inactive
same,outcome,[6],inactive
same,outcome,[7],inactive
same,outcome,[8],inactive
same,outcome,[9],inactive
same,outcome,[10],inactive
same,outcome,[11],inactive
CC(C)(CO)[C@@H](O)C(=O)NCCC(=O)O,outcome,[1],inactive
same,outcome,[2],inactive
same,outcome,[3],inactive
c1ccc2[nH]cnc2c1,outcome,[1],inactive
same,outcome,[2],inactive
same,outcome,[3],inactive
CCOC(=O)c1ccc(N)cc1,outcome,[1],inactive
same,outcome,[2],inactive
CC1(C)O[C@@H]2C[C@H]3[C@@H]4CCC5=CC(=O)C=C[C@]5(C)[C@@]4(F)[C@@H](O)C[C@]3(C)[C@]2(C(=O)CO)O1,outcome,[1],inactive
same,outcome,[2],inactive
COc1ccc(CCN2CCC(Nc3nc4ccccc4n3Cc3ccc(F)cc3)CC2)cc1,AC50,[1],76.2 µM (active)
same,outcome,[2],inactive
same,AC50,[3],79.2 µM (active)
CC(C)(C)c1ccc(C(=O)O)cc1,outcome,[1],inactive
same,outcome,[2],inactive
same,outcome,[3],inactive
COCCOCCOCCO,outcome,[1],inactive
same,outcome,[2],inactive
CN1C(=O)c2ccccc2C1=O,outcome,[1],inactive
same,outcome,[2],inactive
same,outcome,[3],inactive
c1ccc(CCc2ccccc2)cc1,outcome,[1],inactive
same,outcome,[2],inactive
same,outcome,[3],inactive
C=C(C)[C@@H]1CC=C(C)C(=O)C1,outcome,[1],inactive
same,outcome,[2],inactive
Cc1ccc(N)c(S(=O)(=O)O)c1,outcome,[1],inactive
same,outcome,[2],inactive
same,outcome,[3],inactive
Nc1ccccc1[N+](=O)[O-],outcome,[1],inactive
same,outcome,[2],inactive
C[C@H]1C[C@@H](O)CC(C)(C)C1,outcome,[1],inactive
same,outcome,[2],inactive
same,outcome,[3],inactive
c1ccc(Oc2ccccc2)cc1,outcome,[1],inactive
same,outcome,[2],inactive
same,outcome,[3],inactive
Cc1ccc(S(N)(=O)=O)cc1,outcome,[1],inactive
same,outcome,[2],inactive
same,outcome,[3],inactive
O=C(O)CCCCCCCCC(=O)O,outcome,[1],inactive
same,outcome,[2],inactive
CC=Cc1ccc(OC)c(OC)c1,outcome,[1],inactive
same,outcome,[2],inactive
CC1(C)C2=CCCC(C)(C)[C@]23CC[C@H]1C3,outcome,[1],inactive
same,outcome,[2],inactive
CC1(C)CCC[C@]2(C)[C@H]3CCO[C@]3(C)CC[C@@H]12,outcome,[4],inactive
same,outcome,[5],inactive
same,outcome,[6],inactive
same,outcome,[7],inactive
same,outcome,[8],inactive
same,outcome,[9],inactive
same,outcome,[10],inactive
same,outcome,[11],inactive
CCCSc1ccc2nc(NC(=O)OC)[nH]c2c1,outcome,[1],inactive
same,outcome,[2],inactive
CN(C)CCOc1ccc(/C(=C(/CCCl)c2ccccc2)c2ccccc2)cc1,AC50,[1],68.7 µM (active)
same,AC50,[2],50 µM (active)
same,outcome,[3],inactive
COC(=O)c1ccc(C)cc1C1=NC(C)(C(C)C)C(=O)N1 (configuration not stated) (tested in a mixture with another compound),outcome,[1],inactive
same,outcome,[2],inactive
Brc1ccc(Br)c(Br)c1,outcome,[1],inactive
same,outcome,[2],inactive
COc1cc([C@@H]2c3cc4c(cc3[C@@H](O[C@@H]3O[C@@H]5CO[C@@H](C)O[C@H]5[C@H](O)[C@H]3O)[C@H]3COC(=O)[C@H]23)OCO4)cc(OC)c1O,outcome,[1],inactive
same,outcome,[2],inactive
same,outcome,[3],inactive
O=P(O)(O)O,outcome,[1],inactive
same,outcome,[2],inactive
same,outcome,[3],inactive
OCC#CCO,outcome,[1],inactive
same,outcome,[2],inactive
same,outcome,[3],inactive
O=c1[nH]c(=O)c2cn[nH]c2[nH]1,outcome,[1],inactive
same,outcome,[2],inactive
same,outcome,[3],inactive
CS(=O)(=O)c1ccc(Cl)cc1,outcome,[1],inactive
same,outcome,[2],inactive
same,outcome,[3],inactive
C[C@@H]1CCN(C(=O)[C@H](CCCN=C(N)N)NS(=O)(=O)c2cccc3c2NC[C@H](C)C3)[C@@H](C(=O)O)C1,outcome,[1],inactive
same,outcome,[2],inactive
same,outcome,[3],inactive
CCC1(c2ccccc2)C(=O)NCNC1=O,outcome,[1],inactive
same,outcome,[2],inactive
same,outcome,[3],inactive
CC(C)c1ccccc1O,outcome,[1],inactive
same,outcome,[2],inactive
same,outcome,[3],inactive
CC(C)(C)CC(C)(C)c1ccc(OCCOCC[N+](C)(C)Cc2ccccc2)cc1,outcome,[1],inactive
same,outcome,[2],inactive
same,outcome,[3],inactive
OC[C@H]1O[C@@H](Oc2ccc(O)cc2)[C@H](O)[C@@H](O)[C@@H]1O,outcome,[1],inactive
same,outcome,[2],inactive
same,outcome,[3],inactive
CCCC1O[C@@H]2C[C@H]3[C@@H]4CCC5=CC(=O)C=C[C@]5(C)[C@H]4[C@@H](O)C[C@]3(C)[C@]2(C(=O)CO)O1 (some centres not stated),outcome,[1],inactive
same,outcome,[2],inactive
same,outcome,[3],inactive
O=C(O)c1cccnc1C(=O)O,outcome,[1],inactive
same,outcome,[2],inactive
same,outcome,[3],inactive
CCCCCCOC(=O)CCC,outcome,[1],inactive
same,outcome,[2],inactive
same,outcome,[3],inactive
CC(=O)CC(=O)Nc1ccccc1,outcome,[1],inactive
same,outcome,[2],inactive
same,outcome,[3],inactive
O=C(O)c1ccc(O)cc1,outcome,[1],inactive
same,outcome,[2],inactive
same,outcome,[3],inactive
CC1(C)COCN1,outcome,[1],inactive
same,outcome,[2],inactive
same,outcome,[3],inactive
C=CCOC(=O)CCCCCC,outcome,[1],inactive
same,outcome,[2],inactive
same,outcome,[3],inactive
ON=C1CCCCC1,outcome,[1],inactive
same,outcome,[2],inactive
same,outcome,[3],inactive
CCC(C)=O,outcome,[1],inactive
same,outcome,[2],inactive
same,outcome,[3],inactive
C1=CC2C3C=CC(C3)C2C1 (configuration not stated),outcome,[1],inactive
same,outcome,[2],inactive
same,outcome,[3],inactive
Nc1ccn([C@H]2CS[C@@H](CO)O2)c(=O)n1,outcome,[1],inactive
same,outcome,[2],inactive
same,outcome,[3],inactive
